Source: PubChem BioAssay AID602442 (National Center for Advancing Translational Sciences (NCATS), 2012)
The source made the active and inactive calls. The rule behind the calls is not given here.

These molecules were tested against Thyrotropin receptor (Homo sapiens) (UniProt P16473) (assay: qHTS for antagonists of the Thyroid Stimulation Hormone Receptor: Hit Validation for Inverse Agonism). Conditions: active compounds read high.
Text: The thyroid-stimulating hormone receptor (TSHR) is a member of the 7 trans-membrane-spanning receptor (7TMR) family of cell surface receptors. TSHR-mediated hyperthyroidism is important in thyroid pathology. The development of small molecule antagonists of TSHR may lead to therapeutic approaches for TSHR-mediated hyperthyroidism caused by constitutively activating mutations or stimulating auto-antibodies associated with Graves' disease. Graves' disease is the leading cause of hyperthyroidism and is caused by autoantibodies that stimulate TSHR (TsAbs) causing thyroid growth and unregulated overproduction of thyroid hormones and existing treatments have liabilities (agranulocytosis). In addition, TSHRs are known to be expressed in multiple extrathyroidal tissues including bone, brain, kidney, testis, fat and cells of the immune system but the role of the TSHR in these tissues is not clear. Therefore, TSHR antagonists/inverse agonists could be used as probes of extrathyroidal TSHR function. Finally, TSHR inverse agonists, which are a subclass of antagonists that inhibit agonist-independent (or basal or constitutive) TSHR signaling, could be used to inhibit TSH-independent signaling in patients with recurrent or metastatic thyroid cancer who are receiving thyroid hormone to suppress TSH. […]

Chain of Thyrotropin receptor (Homo sapiens) (P16473 whole entry, looked up): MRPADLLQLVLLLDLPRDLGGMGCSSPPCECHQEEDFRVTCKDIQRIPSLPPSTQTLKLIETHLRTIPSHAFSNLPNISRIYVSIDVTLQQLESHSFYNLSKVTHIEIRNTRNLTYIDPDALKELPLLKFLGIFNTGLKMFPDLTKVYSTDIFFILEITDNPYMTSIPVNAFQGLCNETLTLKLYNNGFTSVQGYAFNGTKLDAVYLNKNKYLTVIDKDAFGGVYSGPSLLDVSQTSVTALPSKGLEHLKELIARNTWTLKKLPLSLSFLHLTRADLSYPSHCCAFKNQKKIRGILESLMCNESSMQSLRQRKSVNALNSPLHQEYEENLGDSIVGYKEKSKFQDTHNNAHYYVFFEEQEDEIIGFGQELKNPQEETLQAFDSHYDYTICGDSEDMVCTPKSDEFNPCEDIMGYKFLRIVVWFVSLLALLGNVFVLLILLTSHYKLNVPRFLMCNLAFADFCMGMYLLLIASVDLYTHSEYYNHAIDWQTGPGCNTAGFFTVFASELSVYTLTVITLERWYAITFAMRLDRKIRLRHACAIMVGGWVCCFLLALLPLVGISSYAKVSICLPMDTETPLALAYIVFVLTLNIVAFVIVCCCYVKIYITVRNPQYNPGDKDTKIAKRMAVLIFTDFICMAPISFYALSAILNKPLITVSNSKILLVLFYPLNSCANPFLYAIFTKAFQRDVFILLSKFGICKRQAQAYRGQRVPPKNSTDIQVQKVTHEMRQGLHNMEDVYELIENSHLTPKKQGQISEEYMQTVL

Compound | max inhibition
COC(=O)C1=C(c2ccc(-c3ccccc3)c(F)c2)C[C@@H]2CC[C@H]1N2C(=O)NCCOc1ccccc1 | 75% (active)
